Tau fibril FP = tau fibrillization inhibition (FP). P10636. Potency, µM (series often up to 57.7 µM), for inactives: at the top dose activity, negative = inhibition, most hits filed as inhibitors. K18 P301L tau heparin fibrillization, Alexa594 FP, 6 h. 280,000 tested, 0.39% active; also: potency is read from the fitted curve at half-maximal effect; nearly all actives have a fitted effect of over 55% in size
Target sequence (P10636 561-689 P618L limits assumed): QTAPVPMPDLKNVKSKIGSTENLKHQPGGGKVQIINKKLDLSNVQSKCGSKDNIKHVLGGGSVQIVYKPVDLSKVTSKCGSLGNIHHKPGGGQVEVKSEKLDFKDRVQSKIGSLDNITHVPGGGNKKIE
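Human K18 P301L fragment (15 uM unlabeled plus 0.24 uM Alexa 594-labeled) in 100 mM sodium acetate pH 7 with compound, aggregation induced by 20 uM heparin for 6 hr at 37 C. ThT (30 uM) added for 1 hr, then Alexa 594 FP read.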
Tau fibril ThT = blocks human tau fibril formation measured by thioflavin T. P10636. recombinant tau K18 P301L, heparin-induced fibrillization, ThT fluorescence. Potency, µM (titrated, usually from 57.4 µM), without a hit: at the top dose activity, negative = inhibition, hits mostly inhibitors. 270,000 tested, 2.1% active. AID 1460; also: potency is read from the fitted curve at half-maximal effect; nearly all actives have a fitted effect of over 55% in size
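Heparin-induced (20 uM) aggregation of recombinant human K18 P301L tau, 15 uM unlabeled with 0.24 uM labeled, pH 7 acetate buffer, 6 hr at 37 C with compound. Fibrils quantified by 30 uM ThT fluorescence after 1 hr ambient incubation.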
FBPA coupling cs = counter-screen for Giardia aldolase inhibitors: coupling enzyme system. coupling enzyme system counterscreen, AmpLite Red fluorescence. activity change, negative = inhibition, % at 58.2 µM, hits read low. 290,000 tested, 0.67% active; in the data active = activity change below about -30%
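Counterscreen lacking aldolase: glyceraldehyde-3-phosphate coupling-enzyme reagent preincubated 10 min at RT with compound (at 57.5 uM final), then substrate/coupling system with AmpLite Red added; fluorescence read at 525/598 nm after 20 min RT.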
Tau fluor cs = counter-screen for tau fibril formation inhibitors; Potency, µM (doses to about 57.7 µM), inactives show at the highest dose activity change, negative = decrease; 280,000 tested, 0.93% active; AID 1463; tau K18 P301L Alexa594 fluorescence, heparin fibrillization; also: potency is read from the fitted curve at half-maximal effect; nearly all actives have a fitted effect of over 55% in size
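Human tau K18 P301L (15 uM unlabeled, 0.24 uM Alexa 594-labeled) in 100 mM sodium acetate pH 7 with 20 uM heparin, 6 hr at 37 C. ThT 30 uM added, 1 hr ambient; Alexa 594 FP and total fluorescence read at 555/632 nm.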
USP1-UAF1 inh = blocks the human USP1/UAF1 deubiquitinase complex; AID 743255; recombinant USP1/UAF1, Ub-Rhodamine cleavage fluorescence; Potency, µM (doses to about 57.1 µM), inactives show at the highest dose activity change, negative = inhibition, hits mostly inhibitors; O94782; 390,000 tested, 0.23% active; also: potency is read from the fitted curve at half-maximal effect; nearly all actives have a fitted effect of over 60% in size
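Step one: compound is pinned into 1nM USP1/UAF1 in HEPES pH 7.8 buffer with TCEP. Step two: 15 min room-temperature incubation. Step three: Ub-Rho (150nM final) starts cleavage, tracked by fluorescence over six one-minute reads.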
An asterisk follows results filed as active; u = inconclusive; x = no result shown; ! = not confirmed by another sample; [ ] = dose if it differs, or a comment. In the library only some 2.3% were active in any assay of this set; here they are far more common. Unless noted, calls follow the shape of the dose curve; as a rule, active = well fitted curve in the direction sought with a large enough effect; inconclusive = small, poorly fitted or top-dose-only effect, or another doubt; inactive = no such curve, though single readings can be large; an effect the other way counts as inactive or inconclusive. % is scaled to controls: 0 for no effect and ±100 for the full control effect.

SMILES	Tau fibril FP	Tau fibril ThT	FBPA coupling cs	Tau fluor cs	USP1-UAF1 inh
CC(C)c1ccc(NC(=O)CCS(=O)(=O)c2ccc3c(c2)CC(=O)N3C)cc1	4%	12%	x	6%	-11%
Clc1ccc(C(c2ccccc2)c2c[nH]c3ccccc23)s1 (stereo not drawn)	-3%	5%	x	6%	-30%
Cc1ccc(N=Nc2c(N)n(-c3ccccc3)[nH]c2=O)cc1	-2%	3.2µM*	0	10µM*[quencher]	-20%
COc1cc(C(=O)NC(=S)Nc2ccc(N3CCCC3)cc2)cc(OC)c1OC	0%	u	-2	u	-22%
Cc1cc(/C=C2\SC(=S)N(C)C2=O)c(C)n1-c1ccc(O)cc1	u	6.3µM*	-4	8.9µM*[quencher]	u
COc1ccc(C(=O)c2coc(-c3ccccc3C(=O)O)c2C(=O)O)cc1	4%	-1%	-2	6%	-12%
Cc1cccc(N(CC(=O)N(C)Cc2ccccc2)S(=O)(=O)c2ccccc2)c1C	1%	-17%	x	-12%	-29%
Cc1[nH]c2ccccc2c1N=Nc1cccc(C(=O)O)c1	12%	7.9µM*	7	-23%	-20%
O=C(NCCc1ccc(F)cc1)C(=O)NCC(c1cccs1)S(=O)(=O)c1ccccc1 (stereo not drawn)	-14%	4%	x	-8%	3%
COC(=O)NC(c1ccccc1)C(C(=O)OC)C(=O)OC (stereo not drawn)	-17%[11.6 µM]	-8%[11.5 µM]	-31*	-12%[11.6 µM]	x
COc1ccc(Nc2cc(C(=O)NCCCN(C)Cc3ccccc3)c3ccccc3n2)cc1	u	u	x	13µM*[quencher]	-4%
COc1ccc2[nH]cc(CCNc3ncnc4ccc(-c5ccccc5C#N)cc34)c2c1	14%	u	0	14µM*[quencher]	x
CC(C)(C)c1ccc(/C([O-])=C(/C(=S)NCc2ccco2)[n+]2ccccc2)cc1	-2%	u	-30*	-24%	x
CCC(=O)N1CCN(c2ccc(NC(=O)c3ccc(N4CCCC4)c([N+](=O)[O-])c3)cc2)CC1	-9%	0.63µM*	2	-16%	-5%
COc1ccc(-c2nc(-c3ccccc3)c(-c3cccs3)[nH]2)cc1OC	u	u	-6	14µM*[quencher]	u
COC(=O)c1ccc(Cl)cc1NC(=O)N1CC=C(c2c[nH]c3ccccc23)CC1	0%	u	x	11µM*[quencher]	u
CCOc1ccccc1NC(=O)CCC(=O)Nc1ccc2nc(N3CCN(C)CC3)cc(C)c2c1	9%	u	1	-26%	-7%
O=C(Nc1nc2ccccc2s1)c1ccc(N2CCCCC2)c([N+](=O)[O-])c1	-14%	4.5µM*	-1	u	-16%
Cc1cc(C)c(C)c(N=Nc2nc3ccccc3n2C)c1C	-20%	8.9µM*	-2	u	u
CN(C)CCc1cc2c(c3c1ccc1ccccc13)OCO2	-6%	u	-36*!	u	-11%
C=CCNC1=C2C[C@@H](C)C[C@H](OC)[C@H](O)[C@@H](C)/C=C(\C)[C@H](OC(N)=O)[C@@H](OC)/C=C/C=C(\C)C(=O)NC(=CC1=O)C2=O	7%[11.6 µM]	-24%[11.5 µM]	-26	-21%[11.6 µM]	x
CCCNC(=O)N1CCN(S(=O)(=O)c2ccc3c(ccn3C)c2)CC1	-4%	6%	x	3%	-3%
CC(=Nc1ccccc1N)c1c(C)cc(=O)n(O)c1O	x	x	-30*!	x	x
O=C(O)C(Cc1ccccc1)N1C(=O)/C(=C/c2cccnc2)SC1=S (stereo not drawn)	-18%	u	9	-8%	5%
CC(=O)c1cccc(NS(=O)(=O)c2ccc3[nH]c4c(c3c2)CCCCCC4)c1	5%	-7%	x	14µM*[quencher]	-9%
SMILES	Tau fibril FP	Tau fibril ThT	FBPA coupling cs	Tau fluor cs	USP1-UAF1 inh
CCOC(=O)CSc1nc(N)c(C#N)c(-c2ccc(OCC)cc2)c1C#N	0%	-3%	1	-11%	-13%
CCc1cccc(-n2nnc(-c3nsc(NC(=O)c4cccc(OC)c4)n3)c2C)c1	-5%	-7%	x	-11%	-3%
COc1cccc(N=Nc2c(=O)[nH]n3c(=O)c4c([nH]c23)CCC4)c1	7%	7.1µM*	0	-21%	u
CCNC(=S)Nc1cc(OCC)c(N2CCOCC2)cc1OCC	-3%	-6%	-7	-7%	3%
Cc1ccc(C)c(N=Nc2nc3ccccc3n2C)c1	-1%	5.6µM*	-7	u	-20%
N=C1/C(=C/c2coc3ccccc3c2=O)C(=O)N=C2SC(c3ccco3)=NN12	-10%	u	-5	-19%	178%
Cc1ccc(NC2=CC(=O)C(=O)c3ccccc32)c(C)c1	x	x	x	x	32µM*
O=C(O)CCCN1C(=O)/C(=C/C=C/c2ccco2)SC1=S	u	3.2µM*	3	1%	-8%
Cc1cccc(N/N=C(\C=N\N)C(=O)c2ccc(Br)cc2)c1	u	14µM*	0	11µM*[quencher]	x
COc1ccc(-c2n[nH]c(C)c2-c2ccc(Cl)cc2)c(O)c1	-10%	u	1	20µM*[quencher]	-17%
Cc1c(C(=O)N2CCC(c3nc4ccccc4s3)CC2)oc2ccc(Cl)cc12	2%	u	x	-14%	u
CC(=O)Nc1ccc(NC(=O)c2cc3c(=O)n(Cc4cccnc4)ccc3nc2C)cc1	-7%	0%	x	3%	-4%
O=C1c2ccccc2-c2onc3ccc(NCCCn4ccnc4)c1c23	20µM*	11µM*	-17	u	28µM*
O=C1C=CC(=O)c2c(O)c(N3CCN(CCOCCO)CC3)c(Br)c(O)c21	x	x	x	x	2µM*
O=C(Cn1c(=O)nc(-c2ccccc2)c2ccccc21)Nc1ccc(Cl)c(C(F)(F)F)c1	-10%	10%	x	3%	-13%
O=C(CN1C(=O)C2(SCC(=O)N2c2ccc(F)cc2)c2ccccc21)NC1CCCCC1 (stereo not drawn)	4%	6%	x	3%	-31%
O=C(O)c1ccccc1N/N=C/c1cc(Br)cc(Br)c1O	22%	14µM*	9	u	u
COc1ccc(N2CCN(CCNC(=O)Nc3ccc(Cl)cc3)CC2)cc1	16%	-15%	-2	-21%	-10%
COc1ccc(C(=O)COC(=O)c2ccccc2NS(=O)(=O)c2ccc(O)c([N+](=O)[O-])c2)cc1	10%	16µM*	11	-30%	-25%
O=C(CC1SC(=Nc2ccccc2)N(CCc2c[nH]c3ccccc23)C1=O)Nc1ccccc1F (stereo not drawn)	-6%	-15%	0	13µM*[quencher]	u
COc1ccc(NC(=O)c2ccco2)cc1N	-6%	-16%	-41*	-10%	2%
CCc1ccc(O)c(N=Cc2ccccc2O)c1	-6%	u	0	-22%	-23%
Cc1cc(N2CCCC2)ccc1/C=N/n1cnnc1	-5%	7.1µM*	-3	-29%	-12%
CCN(CC)c1ccc(C2Nc3cccc4cccc(c34)N2)c(O)c1	-16%	16µM*	-8	14µM*[quencher]	u

Screening results: PubChem, National Center for Advancing Translational Sciences (NCATS)
